Laboratory results published in PubChem BioAssay (Tox21).
Values joined by “and” are separate entries in the source; they are usually repeats but may differ in a detail not shown here. Equal entries are not always repeated. Results filed as inconclusive are left out. Entries that show only a call come without a potency. Some structures have more than one record in an assay (separate samples or runs), and their calls can disagree. Active and inactive are the calls of the source. Calls follow the shape of the dose curve; as a rule, active = well fitted inhibition curve with a large enough effect in the repeat runs; inconclusive = weak or mixed curves; inactive = no such curve, though single readings can be large or run the other way.

Each compound was assayed against Cytochrome P450 3A4 (Homo sapiens) (UniProt P08684) (assay: Cytochrome P450 Family 3 Subfamily A Member 4 (CYP3A4) small molecule antagonists: luciferase reporter qHTS assay (AID 1671201; also: nearly all actives have a fitted effect of over 50% in size)). Conditions: P450-Glo CYP3A4 enzyme, luciferin luminescence, 1 h; series mostly up to 115 µM.
Text: National Center for Advancing Translational Sciences [NCATS]
U.S. Environmental Protection Agency [EPA]
National Institutes of Environmental Health Sciences [NIEHS]
National Toxicology Program [NTP]
U.S. Food and Drug Administration [FDA]
Cytochrome P450 (CYP) enzymes are membrane-bound hemeproteins that play a key role in metabolism of drugs and xenobiotics. Evaluation of the effect of chemicals on CYP isozymes is useful to minimize the adverse drug reactions and toxicities in drug development process. Tox21 chemicals were tested for their effect on CYP enzyme activities by using P450-Glo (TM) screening systems (Promega Corporation, Madison, WI). These systems provide a luminescent method containing proluciferin substrates and are converted to luciferin products by CYP isozymes. The luciferin products formed are detected with a luciferin detection reagent, and the amount of light produced is proportional to CYP activity. P450-Glo (TM) CYP3A4 screening system (Catalog. No. V9910) was used to detect the compounds that interfere in CYP3A4 activity. The positive control compound used for CYP3A4 assay is ketoconazole (Sigma-Aldrich, St. Louis, MO).
Tox21 Assay Protocol Summary:
Two ul of enzyme-substrate mix was dispensed into medium binding white/solid 1536-well plates (Greiner Bio-One North America Inc., Monroe, NC) using a BioRaptr Flying Reagent Dispenser (FRD, Beckman Coulter, Brea, CA). Compounds dissolved in DMSO and positive control (ketoconazole) were transferred to the assay plates at 23 nl using a Pintool station (Wako, San Diego, CA). The assay plates were incubated at room temperature for 10 min. Then 2 ul of NADPH regeneration solution was added to each well of the assay plates using an FRD and incubated at room temperature for 1 h. The reaction was stopped by adding 4 ul of detection reagent using an FRD and after 20 min incubation at room temperature the luminescence signal was measured using a ViewLux plate reader (Perkin Elmer, Shelton, CT). Data were expressed as relative luminescence units.
Potency is read from the fitted curve at half-maximal effect.

Cytochrome P450 3A4 (Homo sapiens), sequence (P08684 whole entry, looked up): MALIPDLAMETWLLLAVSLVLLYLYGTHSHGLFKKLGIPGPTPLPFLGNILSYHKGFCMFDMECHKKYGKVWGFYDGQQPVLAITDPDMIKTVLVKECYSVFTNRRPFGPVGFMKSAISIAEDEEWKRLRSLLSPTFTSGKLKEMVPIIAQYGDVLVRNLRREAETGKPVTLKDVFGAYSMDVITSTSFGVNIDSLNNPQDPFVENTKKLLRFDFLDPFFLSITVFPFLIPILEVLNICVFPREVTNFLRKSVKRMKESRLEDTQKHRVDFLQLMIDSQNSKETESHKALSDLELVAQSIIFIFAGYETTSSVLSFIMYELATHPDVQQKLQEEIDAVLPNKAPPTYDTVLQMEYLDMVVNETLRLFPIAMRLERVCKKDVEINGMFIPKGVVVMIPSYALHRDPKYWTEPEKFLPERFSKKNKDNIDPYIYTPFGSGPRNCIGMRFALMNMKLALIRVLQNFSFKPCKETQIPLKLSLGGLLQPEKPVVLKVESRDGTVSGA

SMILES | Potency
OCCOc1ccccc1 | inactive
COc1ccccc1N | 22.4 µM (active) and inactive and 28.3 µM (active)
CCn1cc[n+](C)c1C | inactive
O=[N+]([O-])c1ccccc1O | inactive
CCCCCCCCCCCCCC[P+](CCCCCC)(CCCCCC)CCCCCC | 7.13 µM (active) and 7.16 µM (active) and 3.99 µM (active)
O=c1nc(O)n(Cl)c(=O)n1Cl | inactive
COP(=O)(OC)OC=C(Cl)Cl | inactive
Oc1ccccc1-c1ccccc1 | inactive
CCCCCCCCn1cc[n+](C)c1 | inactive
O=C(O)C(Cl)(Cl)Cl | inactive
CCNc1nc(Cl)nc(NCC)n1 | inactive
CCCn1cc[n+](C)c1 | inactive
CCCC[N+]1(C)CCCCC1 | inactive
CCCCCCCCCCCCOS(=O)(=O)O | inactive
Nc1ccc(-c2ccc(N)c(Cl)c2)cc1Cl | 5.05 µM (active) and 6.63 µM (active) and 7.96 µM (active)
CC(=O)[O][Hg][c]1ccccc1 | 4.98 µM (active) and 7.96 µM (active) and 12.3 µM (active)
Nc1ccc(-c2ccc(N)cc2)cc1 | 7.87 µM (active) and 7.91 µM (active) and 17.8 µM (active)
COc1ccc(N)cc1 | inactive
CCCC[N+]1(C)CCCC1 | inactive
Nc1ccccc1 | inactive

SMILES | Potency
CC[n+]1ccccc1 | inactive
CCC[N+]1(C)CCCC1 | inactive
C[C@]12CCC(=O)C=C1CC[C@@H]1[C@@H]2CC[C@]2(C)C(=O)CC[C@@H]12 | inactive
CCCC[n+]1cccc(C)c1 | inactive
CNC | inactive
O=C(O)c1nc(Cl)ccc1Cl | inactive
CCC[N+]1(C)CCCCC1 | inactive
Nc1ccc(Cl)cc1 | inactive
CN(C)[C@@H]1C(=O)C(C(N)=O)=C(O)[C@@]2(O)C(=O)C3=C(O)c4c(O)cccc4[C@@](C)(O)[C@H]3[C@H](O)[C@@H]12 | inactive
CC[N+]1(C)CCCC1 | inactive
O=C(O)COc1ccc(Cl)cc1Cl | inactive
C1CCC(NC2CCCCC2)CC1 | inactive
O=c1[nH]c(=O)n(Cl)c(=O)n1Cl | inactive
CCCCCCn1cc[n+](C)c1 | inactive
COCC(=O)N(c1c(C)cccc1C)C(C)C(=O)OC (stereo not given) | inactive
CCCCCCCCCCCCn1cc[n+](C)c1 | 80.3 µM (active) and inactive
CCCCCCCCCCn1cc[n+](C)c1 | inactive
CCCCn1cc[n+](C)c1C | inactive
C[N+](C)(C)Cc1ccccc1 | inactive
CC(Cl)(Cl)C(=O)O | inactive
